Laboratory results taken from PubChem BioAssay (NCATS).
Inconclusive results are not listed. Values without a mark were called inactive. Activity calls are given as the source filed them. Calls follow the shape of the dose curve; as a rule, active = well fitted cell-killing curve with a large enough effect; inconclusive = small, poorly fitted or top-dose-only effect, or effect the other way; inactive = no such curve, though single readings can be large or run the other way.

Experiments:
[1] = Quantitative High-Throughput drug screen in 47 multiple myeloma cell lines against the NCATS MIPE library collection: L363_DSMZ cell viability assay (AID 1918984); settings: L363 myeloma viability, CellTiter-Glo ATP luminescence, 48 h; viability (% of control): at 45.8 µM (top of the series); also: nearly all actives have a fitted effect of over 40% in size
Summary of the method: (§1)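 Readout: median RLU from CellTiter-Glo after 5 min at room temperature. Preceding step was 48 h drug treatment of 500 cells/well at 37 °C, 5% CO2, with DMSO-only and media-only control wells.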

[2] = Quantitative High-Throughput drug screen in 47 multiple myeloma cell lines against the NCATS MIPE library collection: OCIMY7_PLB cell viability assay (AID 1918987); settings: OCI-MY7 myeloma viability, CellTiter-Glo ATP, 48 h; viability (% of DMSO): at 45.8 µM (top of the series); also: nearly all actives have a fitted effect of over 65% in size
Summary of the method: as §1

[3] = Quantitative High-Throughput drug screen in 47 multiple myeloma cell lines against the NCATS MIPE library collection: OCIMY5_PLB cell viability assay (AID 1918988); also: nearly all actives have a fitted effect of over 65% in size
Summary of the method: as §1

[4] = Quantitative High-Throughput drug screen in 47 multiple myeloma cell lines against the NCATS MIPE library collection: OPM1_PLB cell viability assay (AID 1918989); also: nearly all actives have a fitted effect of over 40% in size
Summary of the method: as §1

[5] = Quantitative High-Throughput drug screen in 47 multiple myeloma cell lines against the NCATS MIPE library collection: U266_ATCC cell viability assay (AID 1919864); also: nearly all actives have a fitted effect of over 35% in size
Summary of the method: as §1

[6] = Quantitative High-Throughput drug screen in 47 multiple myeloma cell lines against the NCATS MIPE library collection: XG6_PLB cell viability assay (AID 1919865); also: nearly all actives have a fitted effect of over 40% in size
Summary of the method: as §1

[7] = Quantitative High-Throughput drug screen in 47 multiple myeloma cell lines against the NCATS MIPE library collection: XG1_PLB cell viability assay (AID 1919866); also: nearly all actives have a fitted effect of over 35% in size
Summary of the method: as §1

[8] = Quantitative High-Throughput drug screen in 47 multiple myeloma cell lines against the NCATS MIPE library collection: VP6_DJ cell viability assay (AID 1919867); also: nearly all actives have a fitted effect of over 40% in size
Summary of the method: as §1

[9] = Quantitative High-Throughput drug screen in 47 multiple myeloma cell lines against the NCATS MIPE library collection: UTMC2_PLB cell viability assay (AID 1919868); settings: CellTiter-Glo ATP luminescence, 48 h; viability (% of DMSO control): at 45.8 µM (top of the series); also: nearly all actives have a fitted effect of over 55% in size
Summary of the method: as §1

[10] = Quantitative High-Throughput drug screen in 47 multiple myeloma cell lines against the NCATS MIPE library collection: PE2_PLB cell viability assay (AID 1919869); also: nearly all actives have a fitted effect of over 35% in size
Summary of the method: as §1

[11] = Quantitative High-Throughput drug screen in 47 multiple myeloma cell lines against the NCATS MIPE library collection: PCM6_Riken cell viability assay (AID 1919870); also: nearly all actives have a fitted effect of over 30% in size
Summary of the method: as §1

[12] = Quantitative High-Throughput drug screen in 47 multiple myeloma cell lines against the NCATS MIPE library collection: RPMI8226_ATCC cell viability assay (AID 1919871); also: nearly all actives have a fitted effect of over 30% in size
Summary of the method: as §1

[13] = Quantitative High-Throughput drug screen in 47 multiple myeloma cell lines against the NCATS MIPE library collection: KMS11_JCRBsus cell viability assay (AID 1919873); also: nearly all actives have a fitted effect of over 50% in size
Summary of the method: as §1

[14] = Quantitative High-Throughput drug screen in 47 multiple myeloma cell lines against the NCATS MIPE library collection: KMS28BM_JCRB cell viability assay (AID 1919874); also: nearly all actives have a fitted effect of over 35% in size
Summary of the method: as §1

[15] = Quantitative High-Throughput drug screen in 47 multiple myeloma cell lines against the NCATS MIPE library collection: KMS34_JCRB cell viability assay (AID 1918985); also: nearly all actives have a fitted effect of over 40% in size
Summary of the method: as §1

[16] = Quantitative High-Throughput drug screen in 47 multiple myeloma cell lines against the NCATS MIPE library collection: OPM2_DSMZ cell viability assay (AID 1919872); also: nearly all actives have a fitted effect of over 30% in size
Summary of the method: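 Myeloma cells (500 per well) were exposed to MIPE 4.0 compounds by pin transfer and incubated 48 hours at 37C, 5% CO2. Viability was read as ATP by CellTiter-Glo luminescence, normalised to DMSO (100%) and media-only (0%) wells.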

[17] = Quantitative High-Throughput drug screen in 47 multiple myeloma cell lines against the NCATS MIPE library collection: SKMM1_PLB cell viability assay (AID 1919863); settings: SKMM1 myeloma viability, CellTiter-Glo ATP, 48 h; viability: stronger effect = lower value; also: nearly all actives have a fitted effect of over 35% in size
Summary of the method: as §1
Potency is read from the fitted curve at half-maximal effect.

With `Nc1ncnc2c1c(-c1cccc(OCc3ccccc3)c1)cn2C1CC(CN2CCC2)C1` (stereo not drawn) as the compound, how does the Potency [1] read?
Its Potency is 1.87 µM (active).

What about the Potency [2] of the same compound?
The Potency was 296 nM (active).

What about the Potency [3] of the same compound?
The Potency was 4.18 µM (active).

And the Potency [4]?
The Potency was 16.6 µM (active).

What about the Potency [5] of the same compound?
The Potency was 16.6 µM (active).

What about the Potency [6] of the same compound?
The Potency was 14.8 µM (active).

What about the Potency [7] of the same compound?
Its Potency is 23.5 µM (active).

What about the Potency [8] of the same compound?
Its Potency is 1.66 µM (active).

What about the Potency [9] of the same compound?
The Potency was 166 nM (active).

What about the Potency [10] of the same compound?
Its Potency is 6.62 µM (active).

What about the Potency [11] of the same compound?
Its Potency is 26.4 µM (active).

And the Potency [12]?
The Potency was 5260 nM (active).

What about the Potency [13] of the same compound?
The Potency was 2.96 µM (active).

And the Potency [14]?
The Potency was 2.96 µM (active).

Which results are given for `NCC1CCC(C(=O)O)CC1` (stereo not drawn)?
Potency [1]: inactive; Potency [15]: inactive; Potency [4]: inactive; Potency [5]: 5.9 µM (active); Potency [6]: inactive; Potency [10]: inactive; Potency [11]: inactive; Potency [16]: inactive; Potency [13]: inactive; Potency [14]: inactive

With `CC1(C)OC2CC3C4CC(F)C5=CC(=O)C=CC5(C)C4C(O)CC3(C)[C@]2(C(=O)CO)O1` (stereo partly drawn) as the compound, how does the Potency [1] read?
Its Potency is 0.132 µM (active).

What about the Potency [15] of the same compound?
Its Potency is 20.9 nM (active).

What about the viability [17] of the same compound?
The viability was 131%.

And the Potency [5]?
The Potency was “inactive”.

What about the Potency [7] of the same compound?
The Potency was “inactive”.

And the Potency [9]?
The Potency was “inactive”.

What about the Potency [11] of the same compound?
The Potency was “inactive”.

What about the Potency [12] of the same compound?
Its Potency is 11.8 nM (active).

What about the Potency [13] of the same compound?
Its Potency is 0.0264 µM (active).

What about the Potency [14] of the same compound?
The Potency was “inactive”.

For `C[C@]12CC[C@@H]3c4ccc(O)cc4CC[C@H]3[C@H]1[C@@H](O)[C@@H](O)[C@H]2O`, which Potency [1] is on record?
Its Potency is “inactive”.

What about the Potency [15] of the same compound?
Its Potency is “inactive”.

What about the Potency [4] of the same compound?
The Potency was “inactive”.

What about the Potency [6] of the same compound?
The Potency was 14.8 µM (active).

And the Potency [7]?
Its Potency is 14.8 µM (active).

What about the Potency [8] of the same compound?
Its Potency is “inactive”.

And the Potency [10]?
The Potency was “inactive”.

What about the Potency [16] of the same compound?
The Potency was “inactive”.

And the Potency [14]?
Its Potency is “inactive”.

With `C[C@@H]1O[C@@H](O[C@H]2CC[C@@]3(C)[C@H](CC[C@@H]4[C@H]3C[C@@H](O)[C@]3(C)[C@@H](C5=CC(=O)OC5)CC[C@]43O)C2)C[C@H](O)[C@@H]1O[C@H]1C[C@H](O)[C@H](O[C@H]2C[C@H](O)[C@@H](O)[C@@H](C)O2)[C@H](C)O1` (stereo in doubt) as the compound, how does the Potency [1] read?
Its Potency is 0.171 µM (active).

And the Potency [2]?
Its Potency is 152 nM (active).

What about the Potency [3] of the same compound?
Its Potency is 0.136 µM (active).

And the Potency [4]?
Its Potency is 0.27 µM (active).

And the Potency [17]?
Its Potency is 0.303 µM (active).

What about the Potency [5] of the same compound?
Its Potency is 0.121 µM (active).

And the Potency [6]?
The Potency was 0.152 µM (active).

What about the Potency [7] of the same compound?
Its Potency is 0.0605 µM (active).

What about the Potency [8] of the same compound?
The Potency was 0.136 µM (active).

And the Potency [9]?
Its Potency is 95.9 nM (active).

What about the Potency [10] of the same compound?
Its Potency is 0.215 µM (active).

What about the Potency [11] of the same compound?
The Potency was 0.108 µM (active).

And the Potency [12]?
The Potency was 215 nM (active).

What about the Potency [16] of the same compound?
The Potency was 121 nM (active).

And the Potency [13]?
Its Potency is 0.191 µM (active).

Which results are given for `CCCCN(CCCC)CC(O)c1cc(Cl)cc2c1-c1ccc(Cl)cc1C2=Cc1ccc(Cl)cc1` (stereo not drawn)?
Potency [1]: inactive; Potency [2]: 26400 nM (active); Potency [3]: 10.5 µM (active); Potency [4]: 18.7 µM (active); Potency [17]: 33.2 µM (active); Potency [5]: inactive; Potency [6]: 26.4 µM (active); Potency [7]: 23.5 µM (active); Potency [8]: 23.5 µM (active); Potency [10]: 20.9 µM (active); Potency [14]: 23.5 µM (active)

For `O=[N+]([O-])c1ccc(Nc2ccccc2-c2ccccc2)c2nonc12`, which Potency [1] is on record?
The Potency was 16.6 µM (active).

What about the Potency [15] of the same compound?
The Potency was “inactive”.

What about the Potency [4] of the same compound?
The Potency was 26.4 µM (active).

And the Potency [10]?
The Potency was 20.9 µM (active).

Which results are given for `CC(=O)OCC(=O)[C@@]12OC(C)(C)O[C@H]1C[C@H]1[C@@H]3C[C@H](F)C4=CC(=O)C=C[C@]4(C)[C@@]3(F)[C@@H](O)C[C@@]12C`?
Potency [1]: inactive; Potency [15]: inactive; Potency [4]: inactive; Potency [5]: inactive; Potency [6]: inactive; Potency [7]: inactive; Potency [12]: 8.3 nM (active); Potency [16]: inactive; Potency [14]: inactive

For `C[C@@]1(c2cc(-c3cncnc3)c(F)cc2F)CCSC(N)=N1`, which Potency [1] is on record?
Its Potency is 1.48 µM (active).

And the Potency [15]?
The Potency was “inactive”.

What about the Potency [5] of the same compound?
The Potency was “inactive”.

What about the Potency [9] of the same compound?
Its Potency is “inactive”.

What about the Potency [11] of the same compound?
Its Potency is 2.96 µM (active).

And the Potency [12]?
Its Potency is “inactive”.

And the Potency [14]?
Its Potency is 13.2 µM (active).

For `OC[C@H]1O[C@@H](Oc2ccc(O)cc2)[C@H](O)[C@@H](O)[C@H]1O`, which Potency [1] is on record?
Its Potency is “inactive”.

What about the Potency [15] of the same compound?
The Potency was “inactive”.

And the Potency [4]?
The Potency was “inactive”.

And the Potency [8]?
Its Potency is 7.43 µM (active).

What about the Potency [9] of the same compound?
Its Potency is 9350 nM (active).

And the Potency [11]?
The Potency was “inactive”.

What about the Potency [12] of the same compound?
The Potency was “inactive”.

What about the Potency [16] of the same compound?
Its Potency is “inactive”.

Which results are given for `CC[C@H](C=C[C@@H](C)[C@H]1CC[C@H]2[C@@H]3CC=C4C[C@@H](O)CC[C@]4(C)[C@@H]3CC[C@]12C)C(C)C`?
Potency [1]: inactive; Potency [15]: inactive; Potency [4]: inactive; viability [17]: 119%; Potency [5]: inactive; Potency [6]: 1.02 µM (active); Potency [7]: 1.02 µM (active); Potency [9]: inactive; Potency [10]: 0.0575 µM (active); Potency [11]: 0.575 µM (active); Potency [12]: inactive; Potency [16]: inactive

What does the source list for `O=C1NC(=O)C(c2cnc3ccccn23)=C1c1cn2c3c(cccc13)CN(C(=O)N1CCOCC1)CC2`?
Potency [1]: 0.0093 µM (active); Potency [2]: 74.3 nM (active); Potency [3]: 0.372 µM (active); Potency [4]: 10.5 µM (active); Potency [5]: inactive; Potency [6]: 1.87 µM (active); Potency [8]: 5.26 µM (active); Potency [9]: 1 nM (active); Potency [11]: 7.43 µM (active); Potency [12]: 18700 nM (active); Potency [16]: 4.7 nM (active); Potency [13]: 0.0935 µM (active); Potency [14]: inactive

What does the source list for `CC1=C(CC(=O)O)c2cc(F)ccc2C1=Cc1ccc(S(C)=O)cc1` (stereo not drawn)?
Potency [1]: 13.2 µM (active); Potency [3]: 0.935 µM (active); Potency [4]: 26.4 µM (active); viability [17]: 92.7%; Potency [5]: 1.18 µM (active); Potency [6]: 1.05 µM (active); Potency [7]: 0.935 µM (active); Potency [8]: 7.43 µM (active); Potency [9]: 18700 nM (active); Potency [10]: 20.9 µM (active); Potency [12]: inactive; Potency [16]: inactive; Potency [13]: 3.72 µM (active); Potency [14]: 9.35 µM (active)

Which results are given for `O=C(CCCN1CCN(c2ccc(F)cc2)CC1)NC1c2ccccc2CSc2ccccc21` (stereo not drawn)?
Potency [1]: 4.69 µM (active); Potency [3]: 16.6 µM (active); Potency [4]: 10.5 µM (active); Potency [17]: 5.9 µM (active); Potency [5]: 20.9 µM (active); Potency [6]: 14.8 µM (active); Potency [7]: 11.8 µM (active); Potency [8]: 7.43 µM (active); Potency [10]: 13.2 µM (active); Potency [11]: 14.8 µM (active); Potency [13]: 10.5 µM (active); Potency [14]: 11.8 µM (active)
